Measurements from PubChem BioAssay AID463190 (Sanford-Burnham Center for Chemical Genomics, 2010).
Hit rate of the full screen: of about 330,000 compounds, about 7,300 (2.2%) were called active. What follows is part of a selection rich in actives, with near analogues and random picks from the rest. A number with no mark means an inactive call.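 Rule for the calls: active = inhibition of at least 40%; inactive = the rest.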

Experiment: growth inhibitors of tim10-1 mutant yeast, primary screen, luminescence, uHTS (AID 463190);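 note: mutant grown at 25 °C; 0% = DMSO wells with yeast and 100% = wells holding no yeast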
Details: S. cerevisiae tim10-1 ts strain growth, BacTiter-Glo, 24 h; at 20 µM; stronger effect = higher value
For C=CCNc1nc(Nc2ccc(Cl)cc2)nc(OC)n1, the inhibition was 43.2% (active).
Work on CCCc1cc(C(=O)Nc2ccc(Cl)cn2)cs1 yielded an inhibition of 27.7%.
For Cn1c(-c2ccco2)nc2cc3ccccc3cc21, the inhibition was 33.2%.
Compound Brc1ccc(-c2noc(-c3ccccc3)n2)o1 has an inhibition of 11.2%.
For CC(C)Cn1c(N)c(C(=O)NCc2cccs2)c2nc3ccccc3nc21, the inhibition was 43.7% (active).
For C=CCOc1ccc(/C=C2/C(=O)ON=C2C)cc1OCC, the inhibition was 5.79%.
O=C(C1CCC(=O)N(C2CC2)C1)N1CCN(c2ccc(Cl)cc2)CC1 (stereo not drawn) gave an inhibition of -6.67%.
Compound O=C(Nc1cccc(Cl)c1)C1CCCN(c2cnccn2)C1 (stereo not drawn) has an inhibition of -8.48%.
Work on CCn1c(C)cc(=O)cc1-c1ccc(Cl)cc1 yielded an inhibition of 8.56%.
With CCOC(=O)N1CCC(N(CCOC)C(=O)Nc2ccc(C)c(C)c2)CC1 the inhibition was 26.7%.
N/C(=N\OC(=O)CCn1cccc(C(F)(F)F)c1=O)c1ccc(OC(F)(F)F)cc1 showed an inhibition of -0.346%.
With CCCN(c1ccc(C)cc1)c1nc(=O)c2cccnc2s1 the inhibition was 15.2%.
In the case of CC(=O)Oc1c(C(=O)c2nnc(C)o2)c(=O)n(Cc2ccccc2)c2ccccc12, the inhibition was 7.1%.
In the case of Cc1ccc(C2=NN(C(=O)COc3ncnc4ccccc34)C(c3ccco3)C2)cc1 (stereo not drawn), the inhibition was -2.47%.
CC1(C)CC(=O)C=C(c2ccc(Cl)c(C(F)(F)F)c2)C1 showed an inhibition of 0.973%.
With Cc1ccc(N2C(=O)C(Cc3ccccc3)NC2=S)cc1 (stereo not drawn) the inhibition was 44.1% (active).
In the case of CCOC(=O)c1c(CN(C)C)n(-c2ccccc2)c2cc(Br)c(O)cc12, the inhibition was 10.1%.
In the case of N/C(=N\OC(=O)CCC1CCCCC1)c1ccccn1, the inhibition was 47.6% (active).
With CCOc1ccc(NC(=O)c2ccc(NC(=O)CN3C(=O)C(=O)N(CC(C)C)C3=O)cc2)cc1 the inhibition was 2.57%.
Nc1nc(CC(=O)CSc2ccc(Cl)cc2)nc(Nc2ccc(F)cc2)n1 showed an inhibition of 1.48%.
CC(C)N(C(=O)Cn1cc(S(=O)(=O)CC(=O)N2CCOCC2)c2ccccc21)C(C)C gave an inhibition of -3.3%.
COc1cccc(C(=O)N/N=C(\C)c2cccc(NC(=O)c3ccc(F)cc3)c2)c1OC gave an inhibition of 20.1%.
In the case of CC1=C(C(N)=O)C(c2ccc3c(c2)OCO3)n2nc(-c3cccc(C)c3)nc2N1 (stereo not drawn), the inhibition was 0.453%.
With CCCc1cc(-c2nc(-c3ccc(C)cc3)cs2)ccn1 the inhibition was 42.5% (active).
In the case of COc1cccc(-c2nn(C)c3sc(C(=O)N4CCN(c5ccccc5)CC4)cc23)c1, the inhibition was 24.7%.
In the case of O=C(Nc1cccc(Cl)c1)c1cc(S(=O)(=O)N2CCCCC2)c[nH]1, the inhibition was -3.59%.
Work on COc1ccc(CN2CC[C@H]3C=CC[C@@H](C(=O)N4CCOCC4)[C@H]3C2=O)cc1OC yielded an inhibition of 6.76%.
For O=C(Oc1ccc(-c2nc(-c3ccccn3)no2)cc1)c1ccccc1, the inhibition was 51.2% (active).
CC(=O)c1cc2c(cc1NC(=O)Cn1nc(-c3ccc(F)cc3)ccc1=O)OCO2 gave an inhibition of 16.5%.
In the case of Cc1ccc(-c2ccc(=O)n(CC(=O)NCCCN3CCCCC3)n2)cc1, the inhibition was -3.38%.
CCOC(=O)c1c(-c2ccccc2)oc2ccc(OCC(N)=O)cc12 showed an inhibition of 18.7%.
Compound Oc1ccccc1CN1CCN(C(c2ccccc2)c2ccccc2)CC1 has an inhibition of 24.4%.
Work on COc1ccc(OC)c(C2C3=C(N=c4s/c(=C\c5cccc(O)c5)c(=O)n42)c2ccccc2CC3)c1 (stereo not drawn) yielded an inhibition of 22%.
Work on COc1cc(Cl)c(C)cc1NC(=O)[C@@H]1CCCN1C(=O)c1cccs1 yielded an inhibition of 31.3%.
In the case of Cc1ccc(C(=O)CCC(=O)N(C)CC(=O)Nc2c(Cl)cccc2Cl)cc1, the inhibition was 97.9% (active).
Work on Fc1ccccc1-c1cc2cc3c(cc2cn1)OCO3 yielded an inhibition of -19.8%.
In the case of Cc1ccc2c(N)c(C(=O)c3ccccc3)sc2n1, the inhibition was 41.9% (active).
With COc1ccc(CNC(=O)C(C)NCc2ccccc2Cl)cc1 (stereo not drawn) the inhibition was 21.6%.
COc1ccc(-c2cn[nH]c2-c2ccc(OC)cc2)cc1 showed an inhibition of 38.8%.
Compound CCCC(O)(CCC)C(=O)NN(C(=O)CCl)c1cccc(C)c1 has an inhibition of 31.5%.
With O=C(Cc1ccc(Cl)c(Cl)c1)Nc1ccc(SC(F)F)cc1 the inhibition was 43.5% (active).
COc1ccc2nc(NC(=O)NC3CCCCC3)sc2c1 gave an inhibition of 21.2%.
For Nc1nc(-c2sc3nc4c(cc3c2N)CCCC4)nc(N2CCOCC2)n1, the inhibition was 27.8%.
Clc1ccc(-c2csc(-c3ccncc3)n2)cc1 gave an inhibition of 24.5%.
For O=C(Nc1nc(-c2ccco2)c(-c2ccco2)s1)c1ccco1, the inhibition was 59.7% (active).
Compound CCCCN1C(=S)NC[C@@H]1C(C)CC (stereo partly drawn) has an inhibition of 20.5%.
With COC(=O)CSc1nnc(NC(=O)CCc2ccccc2)s1 the inhibition was 17.2%.
In the case of CCc1noc(C)c1C(=O)Nc1nc2ccc(OC)cc2s1, the inhibition was 26.7%.
CS(=O)(=O)n1nc(-c2ccco2)nc1N gave an inhibition of 3.68%.
Compound O=C(/C=C/c1ccc(N2CCOCC2)cc1)c1ccccc1 has an inhibition of 36.1%.
Work on CCOC(=O)C(=CNc1cccc(C)n1)C(=O)OCC yielded an inhibition of -6.8%.
O=C(Nc1ccccc1F)c1ccc(S(=O)(=O)N2CCCCCC2)cc1 showed an inhibition of 18.9%.
O=C1C2(c3ccccc3)CN(CCCO)CC1(c1ccccc1)CN(CCCO)C2 gave an inhibition of 13.9%.
In the case of CCOc1ccc(CN2CCN(Cc3ccc(C)o3)CC2CCO)cc1 (stereo not drawn), the inhibition was 5.81%.
Work on CCc1nn(CCCC(=O)Nc2ccc(C)c(C)c2)c(=O)c2cc3occc3n12 yielded an inhibition of 33.6%.
O=C(c1cn2ccccc2n1)N1CCc2c([nH]c3ccccc23)C1c1ccccn1 (stereo not drawn) showed an inhibition of 22.4%.
In the case of O=C(Nc1ccc(F)cc1)C1CCN(C(=O)c2ccc([N+](=O)[O-])cc2)CC1, the inhibition was 2.2%.
CCOC(=O)C1(S(=O)(=O)c2ccc(Cl)cc2)CCN(Cc2ccccc2)CC1 showed an inhibition of 39.5%.
Cc1ccc([N+](=O)[O-])c(OCCCNCC(C)O)c1 (stereo not drawn) gave an inhibition of 2.12%.
O=C(Nc1nnc(-c2ccc(Cl)cc2)o1)c1ccccc1Br gave an inhibition of 6.25%.
For COc1c(C)c2c(c(O)c1C/C=C(\C)CCC(=O)O)C(=O)OC2, the inhibition was 4.45%.
In the case of COc1ccc2nc(Nc3nc4cc5c(cc4s3)OCCO5)sc2c1, the inhibition was 47.7% (active).
Cc1nn(-c2ccccc2)c2sc(C(=O)N(Cc3ccco3)C(C)C(=O)NC(C)(C)C)cc12 (stereo not drawn) gave an inhibition of 14.2%.
O=C(CSc1nnc(Cn2cnc3ccccc32)o1)c1ccccc1 gave an inhibition of 24.1%.
O=C1CCCc2c1[nH]c1ccc(Br)cc21 showed an inhibition of 13.5%.
Cc1ccc(OC(=O)c2c(C)nn(-c3ccccc3)c2C)cc1 gave an inhibition of 25.6%.
In the case of Nc1ccc(-c2nnc(-c3ccc(-c4ccccc4)cc3)o2)cc1, the inhibition was 45.9% (active).
COCCN(C(=O)COC(=O)Cc1cccc(OC)c1)c1c(N)n(Cc2ccccc2)c(=O)[nH]c1=O showed an inhibition of 0.462%.
CC(=O)Nc1ccc(C(=O)/C=C/c2ccc[nH]2)cc1 showed an inhibition of -13.3%.
Cc1cccc(N=Nc2c(C)[nH]n(-c3ccccc3)c2=O)c1 showed an inhibition of 20.1%.
COc1ccccc1-n1c(=S)[nH]c2c(sc(=S)n2-c2ccc(C)cc2C)c1=O showed an inhibition of 8.48%.
For Cc1[nH]n(C(N)=S)c(=O)c1N=Nc1ccc(Cl)cc1Cl, the inhibition was 47.4% (active).
For CCOc1ccc2nc(N3CCCN(C(=O)Nc4ccccc4C)CC3)c(C#N)cc2c1, the inhibition was 42.1% (active).
In the case of Cc1nc([N+](=O)[O-])nn1C12CC3CC(CC(Br)(C3)C1)C2, the inhibition was 27%.
For COc1ccc(-c2c(C#Cc3ccccc3)c3ccccc3n2C)cc1, the inhibition was 14.3%.
Work on CCC1CCCCN1C(=O)CSc1nc2c(c(=O)n(C)c(=O)n2C)n1C (stereo not drawn) yielded an inhibition of 0.551%.
O=C(NCc1ccc2c(c1)OCO2)c1c(-c2ccsc2)sc2ccccc12 showed an inhibition of 5.6%.
With CC(=O)N1CCN(CC(=O)Nc2ccc(SC(F)F)cc2)CC1 the inhibition was -0.192%.
For Cc1cc(C)cc(NC(=O)C2CCCN(S(=O)(=O)c3ccc4[nH]c(=O)ccc4c3)C2)c1 (stereo not drawn), the inhibition was -13.6%.
With O=C(Oc1cccc(C(=S)N2CCOCC2)c1)c1cccc(Cl)c1 the inhibition was 39.2%.
For COc1ccccc1-n1ccnc1SCC(=O)NC(C)(C)C, the inhibition was 4.37%.
Work on COc1ccccc1C(=O)NCC(=O)NCCSc1ccc(Br)cc1 yielded an inhibition of 12.5%.
For Clc1ccc(Nc2ccc3ccccc3n2)cc1, the inhibition was 54.1% (active).
In the case of CCOC(=O)/C(N=Nc1cc(C(=O)O)cc(C(=O)O)c1)=C(\O)CCl, the inhibition was 11%.
In the case of CN=c1scc(-c2cc(OC)ccc2OC)n1/N=C/c1c(C)[nH]c2ccccc12, the inhibition was 46% (active).
With COc1ccc(S(=O)(=O)N2CCCCC2)cc1NC(=O)COc1ccccc1 the inhibition was 7.99%.
For Cn1c(=O)n(Cc2ccco2)c(=N)c2c3c(sc21)CCCC3, the inhibition was 12.5%.
In the case of O=C(N/N=C\c1cccc(Br)c1)c1ccccc1-n1cccc1, the inhibition was 57.6% (active).
With CNC(C)C#Cc1ccc2sc3cc(OC)c(OC)cc3c(=O)c2c1 (stereo not drawn) the inhibition was 43.4% (active).
For COc1ccc(C(C[N+](=O)[O-])n2nc(C)cc2C)cc1 (stereo not drawn), the inhibition was 43.3% (active).
Compound Fc1ccccc1/C=N/n1c(-c2cccnc2)n[nH]c1=S has an inhibition of -14.4%.
In the case of COC(=O)CCc1sc(Nc2ccc(Br)cc2)nc1-c1ccc(OC)cc1, the inhibition was 46.4% (active).
In the case of CCN(CC)c1ccc(C(=O)N/N=C(\C)c2cccc(OC)c2)cc1, the inhibition was -18.4%.
